{"source": "PubChem BioAssay (Tox21)", "note": "Results filed as inconclusive are left out. Activity calls are given as the source filed them. Calls follow the shape of the dose curve; as a rule, active = well fitted cell-killing curve with a large enough effect in the repeat runs; inconclusive = weak or mixed curves, or effect the other way; inactive = flat fitted curve, though single readings scatter."}
{"assay": "qHTS RealTime-Glo MT Cell Viability Assay in HEK293 cells - 0 hour (AID 1224880); also: top concentration of the series differs between compounds; nearly all actives have a fitted effect of over 45% in size", "conditions": "RealTime-Glo luminescence; series mostly up to 76.8 µM", "text": "U.S. Tox21 Program National Center for Advancing Translational Sciences [NCATS] NIH Chemical Genomics Center [NCGC] U.S. Environmental Protection Agency [EPA] National Institutes of Environmental Health Sciences [NIEHS] National Toxicology Program [NTP] U.S. Food and Drug Administration [FDA] Tox21 Assay Overview: Measure of cell viability is critical in the cell-base assay. Analysis of cell viability is necessary for the characterization of cell responses to cytotoxic drugs and environmental stress. A RealTime-Glo MT Cell Viability Assay to monitor cell viability in real time of continues cell culture during 40 hours of compound treatment was used to screen Tox21 10K library compounds in Hek293 cells. The RealTime-Glo MT Cell Viability Assay is a nonlytic, homogeneous, bioluminescent method to measure cell viability in real time using a simple, plate-based method. The assay involves adding NanoLuc luciferase and a cell-permeant prosubstrate to cells in culture. Viable cells reduce the proprietary prosubstrate to generate a substrate for NanoLuc luciferase. This substrate diffuses from cells into the surrounding culture medium, where it is rapidly used by the NanoLuc Enzyme to produce a luminescent signal. The signal correlates with the number of viable cells, making the assay well suited for cytotoxicity studies.\nTox21 Assay Protocol Summary: The mixture of Hek293 cell suspension and reagents were dispensed at 600cells/6 ul/well in 1536-well tissue culture treated black solid bottom plates using a Multidrop dispenser. After the assay plates were incubated at a 37 C/5% CO2 incubator for 5 hours, 23 nL of compounds dissolved in DMSO, positive and negative controls was transferred to the assay plate by a pintool work station. The plates were incubated at 37 C for 40 hours. The luminescence intensity were measured at 0h, 8h, 16h, 24h, 32h and 40h time points using ViewLux plate reader during compound treatment."}
{"smiles": "COc1ccc([N+](=O)[O-])cc1N", "outcome": "inactive"}
{"smiles": "C=CCCCCCCCCC(=O)O", "outcome": "inactive"}
{"smiles": "Brc1ccc(Br)c(Br)c1", "outcome": "inactive"}
{"smiles": "O=S(=O)(O)c1ccccc1", "outcome": "inactive"}
{"smiles": "CCCCCCCO", "outcome": "inactive"}
{"smiles": "C=CC(=O)OCCC(=O)O", "outcome": "inactive"}
{"smiles": "CN(C)c1ccc(O)c2c1C[C@H]1C[C@H]3[C@H](N(C)C)C(=O)C(C(N)=O)=C(O)[C@@]3(O)C(=O)C1=C2O", "outcome": "inactive"}
{"smiles": "NCCNCCN", "outcome": "inactive"}
{"smiles": "CC(O)CC(C)(C)O", "note": "(stereo not given)", "outcome": "inactive"}
{"smiles": "O=C(O)c1ccccc1C(=O)O", "outcome": "inactive"}
{"smiles": "N#Cc1ccccc1", "outcome": "inactive"}
{"smiles": "O=C1CCCC1", "outcome": "inactive"}
{"smiles": "O=C(O)/C=C/C(=O)O", "outcome": "inactive"}
{"smiles": "CC(C)=CCl", "outcome": "inactive"}
{"smiles": "CCCCC(C=O)CC", "note": "(stereo not given)", "outcome": "inactive"}
{"smiles": "CCCCCCCCCCN", "outcome": "inactive"}
{"smiles": "CC(CCO)CC(C)(C)C", "note": "(stereo not given)", "outcome": "inactive"}
{"smiles": "CCNc1ccccc1", "outcome": "inactive"}
{"smiles": "CC(C)OC(=O)COc1ccc(Cl)cc1Cl", "outcome": "inactive"}
{"smiles": "O=c1[nH]cnc2[nH]ncc12", "outcome": "inactive"}
{"smiles": "CCNC(=S)NCC", "outcome": "inactive"}
{"smiles": "O=C(O)c1cc2ccccc2cc1O", "outcome": "inactive"}
{"smiles": "O=C(O)c1ccc(S(=O)(=O)N(Cl)Cl)cc1", "outcome": "inactive"}
{"smiles": "CC(C)(Oc1ccc(CCNC(=O)c2ccc(Cl)cc2)cc1)C(=O)O", "outcome": "inactive"}
{"smiles": "O=C(O)CCCCCCCCC(=O)O", "outcome": "inactive"}
{"smiles": "COC(=O)c1cccnc1", "outcome": "inactive"}
{"smiles": "OCc1cccc(Oc2ccccc2)c1", "outcome": "inactive"}
{"smiles": "CCNc1cccc(C)c1", "outcome": "inactive"}
{"smiles": "O=S(=O)(O)c1ccc(N=Nc2c(O)ccc3cc(S(=O)(=O)O)ccc23)cc1", "outcome": "inactive"}
{"smiles": "Cc1ccc([N+](=O)[O-])cc1S(=O)(=O)O", "outcome": "inactive"}
{"smiles": "CN(C)c1ccc(Cc2ccc(N(C)C)cc2)cc1", "outcome": "inactive"}
{"smiles": "CC(C)c1cccc(C(C)C)c1", "outcome": "inactive"}
{"smiles": "C=CCc1ccc(OC)c(OC)c1", "outcome": "inactive"}
{"smiles": "O=C(OCC1CCC2OC2C1)C1CCC2OC2C1", "note": "(stereo not given)", "outcome": "inactive"}
{"smiles": "N[C@H](Cc1c[nH]c2ccccc12)C(=O)O", "outcome": "inactive"}
{"smiles": "CCCCCC(=O)O", "outcome": "inactive"}
{"smiles": "C=C(C)C(=O)OCC(C)C", "outcome": "inactive"}
{"smiles": "CC(C)CC(C)O", "note": "(stereo not given)", "outcome": "inactive"}
{"smiles": "CCOCC(=O)O", "outcome": "inactive"}
{"smiles": "O=C(O)c1ccc(C(=O)O)c(C(=O)O)c1", "outcome": "inactive"}
